Measured values published in PubChem BioAssay AID588727 (Southern Research Specialized Biocontainment Screening …, 2011).
The campaign covered roughly 350,000 compounds. About 450 (0.13%) were called active. How the calls were made is not given here. These entries were drawn from the full list. Measured potencies and affinities stand elsewhere.

Test: inhibitors of VEEV TC-83 cytopathic effect, confirmation, Vero cells (AID 588727)
Conditions: VEEV TC-83 cytopathic effect inhibition, at 20 µM
[1] = stronger effect = higher value unless noted
[2] = measured here: 10K pilot screen inhibition, stronger effect = higher value

Fc1ccccc1CSc1ncnc2c1ncn2C1CCCCO1 (stereo not given)
inhibition [1]: 4.89% (inactive)

c1ccc(CSc2ncnc3c2ncn3C2CCCCO2)cc1 (stereo not given)
inhibition [1]: 4.13% (inactive)

CCOC(=O)C1CCC(=O)C1 (stereo not given)
inhibition [1]: 0.89% (inactive)

Cn1c(CN2CCCCC2)nc2cc(NS(=O)(=O)c3ccc(F)cc3)ccc21
inhibition [1]: 0.17% (inactive)

C#CCN(C[C@@H]1[C@@H](OC(=O)Nc2cccs2)[C@@H](OC(=O)Nc2cccs2)Cn2c(=O)n(CCCCCC)c(=O)n21)S(=O)(=O)c1ccc(C)cc1
inhibition [1]: inactive

C#CCN(C[C@@H]1[C@@H](OC(=O)NC2CC2)[C@@H](OC(=O)NC2CC2)Cn2c(=O)ccc(=O)n21)S(=O)(=O)c1ccc(C)cc1
inhibition [1]: 0.49% (inactive)

COc1ccc(-c2c3c(=O)n(C)c(=O)n(C)c3cn2Cc2cccnc2)cc1
inhibition (stronger effect = higher value): 1.95% (inactive)
inhibition [2]: 1.55%

CC(C)=CCN1CCN(Cc2coc3ccc(C)cc3c2=O)CC1CCO (stereo not given)
inhibition [1]: 0.54% (inactive)

Cc1ccc2nc(NC(=O)Cn3nc(C)c([N+](=O)[O-])c3C)sc2c1
inhibition [1]: 5.1% (inactive)

CN1CCN(C(=O)N2c3ccccc3C=Cc3ccccc32)CC1
inhibition [1]: 0.28% (inactive)

CN(C)CCCNC(=O)c1cc2sc3ccccc3c2s1
inhibition [1]: 0.94% (inactive)

COCCNC(=O)c1cc2sc3ccccc3c2s1
inhibition [1]: 3.33% (inactive)

O=C1/C(=C/c2cccs2)SC(=S)N1CC(=O)N1CCCCC1CCO (stereo not given)
inhibition [1]: 2.22% (inactive)

COC(=O)C/C=C/N(Cc1ccccc1OC)S(=O)(=O)CCl
inhibition [1]: inactive

COc1ccc(NC2=C(NC(C)=O)C(=O)c3ccccc3C2=O)cc1
inhibition [1]: inactive

CN(C)c1ccc(NC2=C(Cl)C(=O)c3ccccc3C2=O)cc1
inhibition [1]: 2.81% (inactive)

O=C(Nc1ccc2ccccc2c1)c1ccccc1[N+](=O)[O-]
inhibition [1]: 0.3% (inactive)

O=C(NC(=S)NCCN1CCOCC1)c1cccc(Cl)c1
inhibition [1]: 2.05% (inactive)

O=S(=O)(NCC1CN(S(=O)(=O)c2c(F)cccc2F)C1)c1ccc2c(c1)OCCO2
inhibition [1]: 0.08% (inactive)

COc1ccc(OC)c(Nc2nc(=O)c3cccnc3s2)c1
inhibition [1]: 4.47% (inactive)

Cc1ccc(Nc2nc(=O)c3cccnc3s2)cc1
inhibition [1]: inactive

CC(=O)c1cccc(Nc2nc(=O)c3cccnc3s2)c1
inhibition [1]: 3.68% (inactive)

CC(=O)c1ccc(Nc2nc(=O)c3cccnc3s2)cc1
inhibition [1]: 2.57% (inactive)

COCOCCn1cc(CN2CCS(=O)(=O)N(Cc3ccc(-c4cccc(CO)c4)cc3)C(CC(C)C)C2=O)nn1 (stereo not given)
inhibition [1]: 6.1% (inactive)

CCOC(=O)[C@@H]1[C@H]2COc3ccc(Br)cc3[C@@H]2N2C(=O)N(c3cccc(Cl)c3)C(=O)[C@]12C
inhibition [1]: inactive

CCOC(=O)C1=C(NC(=S)NC(=O)c2ccccc2)c2ccccc2CC1(C)CC (stereo not given)
inhibition (stronger effect = higher value): 11.4% (inactive)
inhibition [2]: 20.8%

CCOC(=O)C1=C(N)c2ccccc2CC1C(C)C (stereo not given)
inhibition [1]: inactive

Cc1ccc(C)c(CN2C(=O)c3ccccc3S(=O)(=O)c3ccc(C(=O)N4CCN(C)CC4)cc32)c1
inhibition [1]: 0.5% (inactive)

Cc1ccc(C(=O)N2CCN(c3ccccn3)CC2)cc1C
inhibition [1]: 1.05% (inactive)

O=C(c1ccc2c(c1)N(Cc1ccc(F)cc1)C(=O)c1ccccc1S2(=O)=O)N1CCN(c2ccccn2)CC1
inhibition [1]: 8.23% (inactive)

CN1CCN(C(=O)c2ccc3c(c2)N(Cc2cccc(Cl)c2)C(=O)c2ccccc2S3(=O)=O)CC1
inhibition [1]: inactive

CC(=O)C(=Nc1cccc(Cl)c1)NNc1ccccc1C
inhibition [1]: inactive

CC(=O)Nc1ccc(C(=O)OCC(=O)c2cccc([N+](=O)[O-])c2)cc1
inhibition [1]: 0.91% (inactive)

O=C(C[n+]1cccc(NC(=O)c2ccccc2)c1)c1cccc([N+](=O)[O-])c1
inhibition [1]: inactive

CCOC(=O)C1=C(COC(=O)c2cccc(NC(C)=O)c2)NC(=O)NC1C (stereo not given)
inhibition [1]: 1.96% (inactive)

C#CCn1c(S(=O)(=O)Cc2ccccc2Cl)nc(-c2ccccc2)c1-c1ccccc1
inhibition [1]: 1.45% (inactive)

CCOC(=O)Cn1c(S(=O)(=O)Cc2cccc(F)c2)nc(-c2ccccc2)c1-c1ccccc1
inhibition [1]: 3.2% (inactive)

CCOC(=O)Cn1c(S(=O)(=O)Cc2ccc(F)cc2)nc(-c2ccccc2)c1-c1ccccc1
inhibition [1]: 5.03% (inactive)

C#CCn1c(S(=O)(=O)Cc2ccc(OC)cc2)nc(-c2ccccc2)c1-c1ccccc1
inhibition [1]: 0.79% (inactive)

COC(=O)c1ccccc1-c1ccc(/C=N/Nc2nc(N3CCCC3)nc(N3CCCC3)n2)o1
inhibition [1]: 9.1% (inactive)

COc1ccc(S(=O)(=O)N2CCCc3ccccc32)cc1OC
inhibition [1]: inactive

Cc1c(OCC(=O)N(C)C)ccc2c(-c3ccccc3)cc(=O)oc12
inhibition [1]: 2.42% (inactive)

Cn1cccc1C(=O)NC(=O)COC(=O)c1ccc(S(C)(=O)=O)cc1
inhibition [1]: 1.82% (inactive)

CCOC(=O)c1cc(-c2ccccc2)sc1NC(=O)C(C)(C)C
inhibition [1]: 0.72% (inactive)

O=C(Nc1sc(-c2ccccc2)cc1C(=O)O)c1ccccc1
inhibition [1]: inactive

COC(=O)C1=C(CSCc2ccccc2)NC(=O)NC1c1cc(C)ccc1C (stereo not given)
inhibition [1]: 1.95% (inactive)

CNC(=S)Nc1ccc(-c2nc3ccc(C)cc3s2)cc1
inhibition [1]: 5.72% (inactive)

CCC(C)(C)NC(=S)Nc1ccc(-c2nc3ccc(C)cc3s2)cc1
inhibition [1]: 1.78% (inactive)

CCOC(=O)c1c(C)oc(NC(=O)CCl)c1C(=O)OCC
inhibition [1]: 1.19% (inactive)

Cc1cc(C(=O)Nc2c(C)nn(Cc3ccccc3Cl)c2C)no1
inhibition [1]: 1.51% (inactive)

Cc1nn(Cc2ccc(Cl)cc2)c(C)c1NC(=O)c1cc(C(C)C)on1
inhibition [1]: 0.91% (inactive)

CNC(=O)c1cc(S(=O)(=O)Nc2ccc3c(c2)OCCO3)ccc1C
inhibition [1]: 0.34% (inactive)

C#CCOCCOCCOCCNc1nc(OC)nc(N2CCN(C(=O)[C@H](CCC(=O)O)n3cc(C(N)CO)nn3)CC2)n1 (stereo not given in full)
inhibition [1]: 1.77% (inactive)

CN1CCN(CC(=O)Nc2cc(N3CCOCC3)ccc2[N+](=O)[O-])CC1
inhibition [1]: 0.32% (inactive)

Cc1c(CCO)c(=O)[nH]n1S(=O)(=O)c1ccc(F)cc1
inhibition [1]: inactive

Cc1c(CCO)c(=O)[nH]n1C(=O)c1ccc(F)cc1
inhibition [1]: 0.71% (inactive)

CN1C(=O)C2(NCCc3c2[nH]c2ccccc32)c2ccccc21 (stereo not given)
inhibition [1]: 1.48% (inactive)

CC1=CC(C)(C)N2C(=O)C3(NCCc4c3[nH]c3ccccc43)c3cccc1c32 (stereo not given)
inhibition [1]: 0.24% (inactive)

CCn1cc([N+](=O)[O-])c(C(=O)Nc2ccn(C34CC5CC(CC(C5)C3)C4)n2)n1
inhibition [1]: 0.69% (inactive)

Cc1nn(C)c(C(=O)Nc2ccn(C34CC5CC(CC(C5)C3)C4)n2)c1[N+](=O)[O-]
inhibition [1]: 0.3% (inactive)

Cn1cc([N+](=O)[O-])c(C(=O)Nc2ccc(C(=O)N3CCCCC3)cc2)n1
inhibition [1]: 10.8% (inactive)

Cn1ncc([N+](=O)[O-])c1C(=O)Nc1ccc(C2CCCCC2)cc1
inhibition [1]: 2.86% (inactive)

CCOc1ccc(S(=O)(=O)N2CCCCC2)cc1NC(=O)C1=COCCO1
inhibition [1]: 10.1% (inactive)

O=C1NC2=C(C(=O)CCC2)C(c2ccc([N+](=O)[O-])cc2)N1 (stereo not given)
inhibition [1]: inactive

NS(=O)(=O)c1ccc(CNC(=O)c2cccc(S(=O)(=O)N3CCc4ccccc43)c2)cc1
inhibition [1]: 2.16% (inactive)

O=C(c1cccc(S(=O)(=O)N2CCc3ccccc32)c1)N1CCOCC1
inhibition [1]: 1.59% (inactive)

O=C(c1cccc(S(=O)(=O)N2CCc3ccccc32)c1)N1CCc2ccccc2C1
inhibition [1]: 6.28% (inactive)

COc1ccccc1N1CCN(C(=O)c2cccc(S(=O)(=O)N3c4ccccc4CC3C)c2)CC1 (stereo not given)
inhibition [1]: 5.41% (inactive)

COc1cc2c(cc1OC)CN(C(=O)c1cccc(S(=O)(=O)N(C)C)c1)CC2
inhibition [1]: 1.42% (inactive)

CC(=O)N1CCN(C(=O)c2cccc(S(=O)(=O)N3c4ccccc4CC3C)c2)CC1 (stereo not given)
inhibition [1]: inactive

COc1ccc(N2CCN(C(=O)c3cccc(S(=O)(=O)N4CCc5ccccc54)c3)CC2)cc1
inhibition [1]: 4.71% (inactive)

CN(CC(=O)Nc1ccccc1Br)C(=O)c1cccc(S(=O)(=O)N2CCc3ccccc32)c1
inhibition [1]: 7.03% (inactive)

CC(C)OC(=O)CSc1nnc(CNc2ccc(Cl)cc2)n1Cc1ccccc1
inhibition [1]: inactive

Cc1cc(/N=C/C=C2/N(C)c3ccccc3C2(C)C)n(CCC#N)n1
inhibition [1]: 1.39% (inactive)

CC(=O)Nc1c2c(nn1-c1cccc(Cl)c1)CS(=O)(=O)C2
inhibition [1]: inactive

O=C(COC(=O)/C=C/c1ccc(F)cc1)NC1CCCC1
inhibition [1]: 2.24% (inactive)

Cn1nnnc1Sc1ncnc2scc(-c3ccc(C(F)(F)F)cc3)c12
inhibition [1]: inactive

CCCCCC1CC(CC(=O)Nc2ccc([N+](=O)[O-])cc2)OC1=O (stereo not given)
inhibition [1]: inactive

NC(=NC1CCCCC1)c1ccc(Cl)cc1
inhibition [1]: 0.26% (inactive)

CCCCn1c(=O)[nH]c(=O)c2c1nc(CN(C)Cc1cccc(OC)c1OC)n2CCC
inhibition [1]: 6.28% (inactive)

CCCCCC(=O)N1C[C@@H](n2cc(COC(=O)c3ccccc3)nn2)[C@H](O)C[C@@H]1c1ccc(OC)cc1
inhibition [1]: 0.24% (inactive)

Cc1cccc(-n2ncc3c(N4CC(C)CC(C)C4)ncnc32)c1 (stereo not given)
inhibition [1]: 1.8% (inactive)

Cc1cccc(C(=O)NCCNC(=O)c2cccc(C)c2)c1
inhibition [1]: inactive

CNC(=O)C1=C(C)Nc2nc3ccccc3n2C1c1ccc(F)cc1 (stereo not given)
inhibition [1]: 0.17% (inactive)

O=C(CC(=O)c1cccc([N+](=O)[O-])c1)Nc1ccccc1Cl
inhibition [1]: inactive

Cc1ccc(S(=O)(=O)N2C[C@@H](C)[C@]3(C2)[C@H](O)[C@H](OC(=O)NC2CC2)C[C@H]2C(=O)N(c4ccccc4)C(=O)[C@H]23)cc1
inhibition [1]: 11.5% (inactive)

Cc1ccc(S(=O)(=O)N2C[C@@H](C)[C@]3(C2)[C@H](O)[C@H](OC(=O)NCc2ccccc2)C[C@H]2C(=O)N(c4ccccc4)C(=O)[C@H]23)cc1
inhibition [1]: 5.33% (inactive)

COCCNC(=O)CN(c1ccc(OC)c(OC)c1)S(=O)(=O)c1ccc(C)cc1
inhibition [1]: 1.04% (inactive)
